Rows were chosen to be rich in hits. Some 1.5% of all compounds tested hit in one or more screens of this group.
RECQ1 inh – qHTS Assay for Inhibitors of RecQ-Like Dna Helicase 1 (RECQ1); RECQ1 DNA unwinding, red fluorescence kinetic read; AID 2549, 2010; 240,000 tested, 0.54% active; Potency, µM (doses to about 57.3 µM), hits mostly inhibitors; ATP-dependent DNA helicase Q1 (Homo sapiens), P46063; note: nearly all actives have a fitted effect of over 30% in size
Target sequence (P46063 whole entry, looked up): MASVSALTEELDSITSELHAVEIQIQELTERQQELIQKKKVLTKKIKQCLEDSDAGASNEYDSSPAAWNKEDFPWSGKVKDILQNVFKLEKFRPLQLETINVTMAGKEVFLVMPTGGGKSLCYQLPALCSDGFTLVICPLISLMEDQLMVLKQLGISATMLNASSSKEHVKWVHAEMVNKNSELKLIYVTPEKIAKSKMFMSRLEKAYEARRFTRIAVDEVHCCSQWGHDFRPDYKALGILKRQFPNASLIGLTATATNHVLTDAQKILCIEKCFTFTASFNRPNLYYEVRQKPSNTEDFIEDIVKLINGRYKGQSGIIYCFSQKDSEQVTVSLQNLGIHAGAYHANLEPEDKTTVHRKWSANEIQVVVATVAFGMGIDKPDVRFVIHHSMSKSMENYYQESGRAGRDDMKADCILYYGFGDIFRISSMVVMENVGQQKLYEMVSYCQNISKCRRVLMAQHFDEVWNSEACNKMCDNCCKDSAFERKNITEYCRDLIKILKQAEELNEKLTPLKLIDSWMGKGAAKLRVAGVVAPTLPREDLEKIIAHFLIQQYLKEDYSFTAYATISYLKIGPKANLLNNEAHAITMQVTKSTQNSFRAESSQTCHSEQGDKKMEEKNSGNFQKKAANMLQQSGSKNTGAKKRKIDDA
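RECQ1T1 50 nM; forked duplex (20 bp + 30-nt ss tails) 200 nM, ATP 2 mM final; pH 8.0, 2 mM MgCl2, 2.5 ug/ml poly(dI-dC); 15 min compound preincubation; discontinuous kinetic read over 2 h at RT.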
BLM inh – qHTS Assay for Inhibitors of Bloom's syndrome helicase (BLM); RecQ-like DNA helicase BLM (Homo sapiens), P54132; recombinant BLM DNA unwinding, fluorescence dequenching; Potency, µM (doses to about 56.1 µM), most hits filed as inhibitors; 350,000 tested, 0.2% active; AID 2528, 2010; note: nearly all actives have a fitted effect of over 35% in size
PI5P4Ka inh – qHTS for Inhibitors of phosphatidylinositol 5-phosphate 4-kinase (PI5P4K) | max response, % | 330,000 tested, 1.2% active | AID 652105, 2013 | PI5P4Kalpha enzyme, ADP-Glo luminescence, 60 min; hits give low values | Phosphatidylinositol 5-phosphate 4-kinase type-2 alpha (Homo sapiens), P48426; active = max response of -50% or lower; inconclusive = between -30% and -50%; inactive = -30% or higher; note: value at the top dose of about 77 µM
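Reactions run in 0.038 M HEPES pH 7.4, 0.28 mM EGTA, 0.1% CHAPS and 5% DMSO, with PI5P4Kalpha, substrate, compound and 5 microM ATP final, one hour at room temperature. Readout is ADP-Glo luminescence.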
APE1 inh – qHTS Assay for Inhibitors of the Human Apurinic/apyrimidinic Endonuclease 1 (APE1); DNA repair nuclease/redox regulator APEX1 (Homo sapiens), P27695; recombinant APE1, TAMRA/BHQ-2 abasic DNA cleavage fluorescence; Potency, µM (titrated, usually from 65.8 µM), most hits filed as inhibitors; 350,000 tested, 0.35% active; note: nearly all actives have a fitted effect of over 55% in size
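Measures dequenching upon AP-site incision of a 5'-TAMRA/3'-BHQ-2 THF-containing duplex, 50 nM; human APE1 0.75 nM after 15 min room-temperature exposure to compound; kinetic three-point read at one-minute spacing.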
FEN1 inhibitor – qHTS Assay for the Inhibitors of Human Flap endonuclease 1 (FEN1); Recombinant FEN1 flap cleavage, fluorescence, 15 min; Potency, µM (top dose mostly 114 µM), actives largely listed as inhibitors; P39748; 390,000 tested, 0.35% active; note: nearly all actives have a fitted effect of over 65% in size
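Compounds are tested as a concentration series against 10 nM FEN1; after a 15 min room-temperature preincubation, 50 nM substrate starts cleavage, with plate reads at 0 and 15 min. Normalized responses are fitted by a Hill equation.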
WRN helicase inh – qHTS for Inhibitors of WRN Helicase; Bifunctional 3'-5' exonuclease/ATP-dependent helicase WRN (Homo sapiens), Q14191; WRN helicase unwinding, fluorescent forked duplex, kinetic; Potency, µM (highest dose often 114 µM), actives largely listed as inhibitors; 360,000 tested, 0.46% active; note: nearly all actives have a fitted effect of over 55% in size
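Kinetic fluorescence helicase assay: unwinding of a quenched forked DNA duplex (100 nM final) with 2 mM ATP final raises red fluorescence (525/598 nm). Compounds sat 15 min at room temperature with 20 nM WRN beforehand.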
ADP-Glo counter – qHTS for Inhibitors of PI5P4K: ADP-Glo counter assay; 1,100 tested, under 10 active; Potency, µM (top dose mostly 76.9 µM), hits mostly inhibitors; ADP-Glo detection counter-screen, luciferase luminescence, no enzyme; AID 743285, 2014; shares compounds with PI5P4Ka inh
A number is an active result; – = inactive; ? = inconclusive; · = no result shown; [ ] = another dose, or the depositor's remark. Unless noted, calls come from the whole dose curve; as a rule, active = well fitted curve in the direction sought with a large enough effect; inconclusive = small, poorly fitted or top-dose-only effect, or another doubt; inactive = no such curve, though single readings can be large; an effect the other way counts as inactive or inconclusive.

SMILES | RECQ1 inh | BLM inh | PI5P4Ka inh | APE1 inh | FEN1 inhibitor | WRN helicase inh | ADP-Glo counter
CCCCn1c(=O)[nH]c(=O)c2c1nc(-c1ccc(-c3ccccc3Br)o1)n2CC | – | – | -53 | – | – | – | –
CCCCS(=O)(=O)CC(O)CSc1nc(-c2ccc(C)cc2)cc(-c2ccccc2)c1C#N (configuration not stated) | · | – | · | · | – | · | ·
CC(C)(C)n1ncc2c(=O)n(Cc3ccccc3SC(F)(F)F)cnc21 | · | · | · | – | – | · | ·
O=C(N/N=C/c1c[nH]c2ccccc12)c1cc(-c2ccc(-c3ccccc3)cc2)n[nH]1 | – | – | · | – | – | – | ·
COc1ccccc1CNc1nc(NCCOc2ccccc2)c2sccc2n1 | · | · | · | · | · | – | –
Cc1cc(N2C(=O)C(O)=C(C(=O)c3ccco3)C2c2cccc(O)c2)no1 (configuration not stated) | · | – | – | – | – | – | ·
Cc1ccc(CNc2nc(NCc3ccccc3)nc3ccsc23)c(C)c1 | · | · | · | · | · | – | –
O=C(c1ccc(-c2ccc([N+](=O)[O-])cc2)o1)N1CCN(S(=O)(=O)c2cccs2)CC1 | · | · | -51 | – | – | – | –
O=C(Nc1ccnn1C1CCN(Cc2ccc3nonc3c2)CC1)c1cccc(F)c1 | · | – | – | – | – | – | ·
CCC(=O)N1CCc2cc(Br)cc(S(=O)(=O)N3CCCC(C(=O)NCc4cccc(OC)c4)C3)c21 (configuration not stated) | · | – | · | · | – | · | ·
O=c1c2ccccc2cnn1-c1nc2ccccc2[nH]1 | – | – | -50 | – | – | – | 25µM
COc1ccc(-n2c(C)cc(/C=C3\SC(=S)NC3=O)c2C)cc1 | – | – | ? | – | – | – | ·
CC(=O)NCCNc1nc(NC(C)C)nc2cc(-c3ccccc3)sc12 | · | · | – | · | · | – | ·
COc1ccc(C(=O)c2nccc3cc(OC)c(OC)cc23)cc1OC | · | · | – | – | – | – | ·
CO[C@@H]1[C@@H](OC2OC(C)C(OC3CC(C)(O)C(OC(=O)CC(C)C)C(C)O3)C(N(C)C)C2O)[C@@H](CC=O)C[C@@H](C)C(=O)/C=C\C2O[C@H]2C[C@@H](C)OC(=O)C[C@H]1OC(C)=O (some centres not stated) | · | – | · | · | – | · | ·
O=S(=O)(Nc1ccc(Cl)cc1)c1ccc(N2CCOCC2)c(NC(=S)NCCN2CCOCC2)c1 | – | – | -83 | – | – | ? | –
COC(=O)C1CCN(C(=O)c2cc(-c3ccco3)nc3ccccc23)CC1 | · | · | -82 | ? | 40µM | 50µM | –
CC(=O)Nc1ccc(S(=O)(=O)Nc2nc3nc(-c4ccccc4)cc(-c4ccccc4)n3n2)cc1 | · | – | – | – | – | – | ·
O=c1ccn(C2OC(COP(=O)(O)OC3C(CO)OC(n4ccc(=O)[nH]c4=O)C3O)C(O)C2O)c(=O)[nH]1 (configuration not stated) | · | – | · | · | · | · | ·
CS(=O)(=O)Nc1ccc(C2=NN(C(=O)c3ccco3)C(c3ccccc3)C2)cc1 (configuration not stated) | – | – | -51 | – | – | – | –
CCc1cccc2c(-c3ccc(F)cc3)nc(SCC(=O)Nc3ccccc3)nc12 | · | – | · | · | – | · | ·
O=C(O)C1Nc2c(Cl)cc(Cl)c(Cl)c2C2C=CCC12 (configuration not stated) | · | · | -76 | · | 35µM | 40µM | –
O=C(NCc1ccccc1)c1cc2ccc(O)cc2oc1=O | · | – | -66 | – | – | – | –
CCOc1cccc(NC(=O)CSc2sc3c(O)cc(=O)[nH]c3c2C#N)c1 | · | – | -60 | – | – | – | –
CC[C@H](CC[C@@H](C)[C@H]1CC[C@H]2[C@@H]3CC=C4C[C@@H](O)CC[C@]4(C)[C@H]3CC[C@]12C)C(C)C | · | · | · | – | · | · | ·
SMILES | RECQ1 inh | BLM inh | PI5P4Ka inh | APE1 inh | FEN1 inhibitor | WRN helicase inh | ADP-Glo counter
O=C(NC1CCCCC1)C(c1ccnc2ccccc12)n1c(=O)c(-c2ccco2)nc2ccccc21 (configuration not stated) | · | · | -78 | · | · | – | –
Cc1ccc2[nH]c3c(=O)n(CC(=O)N4CCCC(C)C4)ncc3c2c1 (configuration not stated) | · | – | · | · | ? | · | ·
O=C(Cc1cccs1)Nc1ccc(N2CCOCC2)cc1 | – | – | -53 | ? | – | – | –
CC(NC(=O)c1sc2cc([N+](=O)[O-])ccc2c1Cl)C(C)(C)C (configuration not stated) | – | – | -52 | – | – | ? | –
CCCCCCCCCCCCCCCC[n+]1ccc(/C=C/c2c(C)[nH]c3ccccc23)cc1 | · | · | · | · | – | · | ·
CC(C)(C(=O)N1CCC1(C)C(=O)NS(=O)(=O)c1ccc(C#N)cc1)c1ccccc1 (configuration not stated) | · | · | – | · | · | – | –
O=C(CSc1nnnn1-c1ccccc1)Nc1ccc(N2CCOCC2)cc1 | – | – | – | – | – | – | ·
Cc1ccc(C)c(NC(=O)c2cc(S(=O)(=O)NCCc3ccccc3)ccc2F)c1 | · | – | · | · | – | · | ·
COc1ccccc1-c1nnc(SC(C(=O)c2c[nH]c3ccccc23)c2ccccc2)n1C (configuration not stated) | – | – | – | – | – | – | ·
CC(C)(C)c1ccc(C(=O)Nc2ccc(S(N)(=O)=O)cc2)cc1 | – | – | – | – | – | – | ·
Cc1ccc(S(=O)(=O)N2CCN(c3nc(Nc4ccccc4O)nc4ccccc34)CC2)cc1 | · | · | · | · | – | · | ·
CC(=O)NC1C(=O)N(CCN2CCOCC2)c2ccc(C)cc21 (configuration not stated) | · | – | – | ? | ? | – | ·
C=CC(C)(C)c1c(O)c(CC=C(C)C)c(O)c2c(=O)c3ccc(O)c(O)c3oc12 | · | · | – | · | – | – | ·
COc1ccc(/C=N/NC(=O)c2nn(-c3ccc(C)c(C)c3)c(=O)c3ccccc23)cc1 | – | – | – | – | – | – | ·
Cc1ccc(NC2Sc3ccccc3NC2=O)cc1 (configuration not stated) | – | – | -63 | – | – | – | –

Screening data: PubChem, National Center for Advancing Translational Sciences (NCATS)
